Results reported in PubChem BioAssay AID686979 (National Center for Advancing Translational Sciences (NCATS), 2013).
In all, about 420,000 compounds went through this assay and about 50,000 (12%) were called active. Inconclusive results (about 26%) are left out. The sample holds actives, similar compounds and a random draw of the others, so the mix is not that of the screen. Unmarked numbers belong to inactive results. The call rests on the fitted dose curve; in most records, active means well fitted inhibition curve with a large enough effect; inconclusive means small, poorly fitted or top-dose-only effect; inactive means flat fitted curve, though single readings scatter.

assay: qHTS for Inhibitors of human tyrosyl-DNA phosphodiesterase 1 (TDP1): qHTS in cells in presence of CPT; conditions: chicken DT40 Tdp1-/-;hTDP1 cells + 20 nM CPT, ATP luminescence, 48 h; series mostly up to 46.2 µM; activity change, negative = growth inhibition: at the top concentration; further: nearly all actives have a fitted effect of over 55% in size
Method in brief: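 Cell growth measured by CellTiter-Glo luminescence after a minimum 48 h, 37 C compound exposure with 20 nM CPT in Tdp1-knockout DT40 cells stably expressing hTDP1, seeded 400/well; qHTS titration format.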
On the % scale 0 is the no-effect control and ±100 the full control effect; potency means the concentration at half of the fitted maximal effect.

| SMILES | activity change, negative = growth inhibition [%] | Potency |
| --- | --- | --- |
| CCOC(=O)/C=c1\s/c(=C\c2ccccc2OC)c(=O)n1CC(=O)N1CCOCC1 | -24.5 |  |
| Cc1ccc(NS(=O)(=O)c2ccc(-c3ccc(=O)[nH]n3)o2)c(C)c1 | -23 |  |
| CCN(CC)CCn1c(/N=C/c2cc(Br)ccc2O)nc2ccccc21 | -26.1 |  |
| CN(C)CCCn1c(SCc2ccc(Cl)cc2)nnc1-c1ccncc1 | -9.91 |  |
| CCSc1nnc(SCC(=O)NNC(=O)c2ccccc2F)s1 | -10.2 |  |
| O=C(NC1CC(=O)N(c2ccccc2)C1)c1ccco1 (stereo not drawn) | 9.32 |  |
| c1n[nH]c(NCc2ccc3c(c2)OCO3)n1 | -0.691 |  |
| CC(=O)N1CCN(C(=O)c2cccc(S(=O)(=O)Nc3ccc(C)cc3)c2)CC1 | -5.91 |  |
| Cc1nc(N)nc(Cl)c1CCC1OCCO1 | 18.7 |  |
| C=CCNC(=O)c1ccc2nc(-c3ccco3)c(-c3ccco3)nc2c1 |  | 11.2 µM (active) |
| CCOc1ccc(N/C=C/C(=O)c2ccccc2)cc1 | -25.2 |  |
| CCCC[C@@H]1CN=C(N)N1CCCC |  | 9.2 µM (active) |
| CCCOc1ccc(N/C=C/C(=O)C(C)(C)C)cc1 | -14.5 |  |
| COc1ccc(NC(=O)C2CCCN(S(=O)(=O)c3c(C)[nH]c(=O)[nH]c3=O)C2)c(OC)c1 (stereo not drawn) | 20.1 |  |
| Fc1cccc(-n2ncc3c2ncn2nc(-c4ccccc4Cl)nc32)c1 | 21.7 |  |
| COc1ccc(C(=O)NCc2ccccc2C)cc1S(=O)(=O)NC1CCCC1 | -4.79 |  |
| Cc1ccc(Cl)cc1NC(=O)c1ccccn1 | -18.9 |  |
| NNc1cccc(C=Cc2ccccc2)cc1=O |  | 2.06 µM (active) |
| CCCC(=O)N(CCN1CCOCC1)c1nc2ccc(OCC)cc2s1 | -19.4 |  |
| O=C(COc1ccc(F)cc1)N(CC1=CCS(=O)(=O)C1)c1ccccc1 | -20.9 |  |
| CC(=O)c1ccc(OCC(=O)N(C)C2CCS(=O)(=O)C2)cc1 (stereo not drawn) | 3.48 |  |
| C=CCN1C=C(C(=O)c2ccccc2)C(=O)CC1 | 11.1 |  |
| Cc1cc(C(=O)Nc2ccccc2N2CCOCC2)c2ccccc2n1 | -11.9 |  |
| Cc1nc2ccccc2nc(=O)c1NNc1ccc([N+](=O)[O-])cc1 | -28.3 |  |
| Nc1nnnn1/N=C/c1cc([N+](=O)[O-])ccc1O | -1.04 |  |
| CC1=NN(C(=O)Cc2ccc(C)cc2)C(O)(c2cccnc2)C1 (stereo not drawn) | -20.6 |  |
| COc1cccc(CN(C)CC2CCCN(CCc3ccc(Cl)cc3)C2)c1OC (stereo not drawn) |  | 16.4 µM (active) |
| COc1ccc(-c2noc(COc3ccc(Cl)c(C)c3)n2)cc1 | -10.7 |  |
